According to PubChem BioAssay (Tox21):
Several values for one entry are separate records, joined by “and”; a condition that tells them apart may be missing. Equal values may be shown once. Records with an inconclusive call do not appear. A call without a number means that no potency is given here. Activity calls are given as the source filed them. The call rests on the fitted dose curve; in most records, active means well fitted cell-killing curve with a large enough effect in the repeat runs; inconclusive means weak or mixed curves; inactive means no such curve, though single readings can be large or run the other way.

Assay: qHTS assay for identifying genotoxic compounds that show differential cytotoxicity against isogenic chicken DT40 cell lines with known DNA damage response pathways - Rad54/Ku70 mutant cell line (AID 743015); further: nearly all actives have a fitted effect of over 60% in size
Conditions: DT40 Rad54/Ku70 mutant viability, CellTiter-Glo, 40 h; series mostly up to 66.8 µM
From the text: National Center for Advancing Translational Sciences [NCATS]
NIH Chemical Genomics Center [NCGC]
U.S. Environmental Protection Agency [EPA]
National Institutes of Environmental Health Sciences [NIEHS]
National Toxicology Program [NTP]
U.S. Food and Drug Administration [FDA]
DNA repair pathways play a critical role in cellular homeostasis by repairing DNA damage induced by endogenous processes and xenobiotics. Isogenic chicken DT40 cell lines deficient in different DNA repair pathways can be used to identify genotoxic compounds and aid in characterizing the nature of the DNA damage induced. Two DNA repair-deficient cell lines with disrupted genes, Rad54/Ku70 or Rev3, were used to screen the Tox21 10K compound library. Possible genotoxicity was based on the presence of a significant increase in cytotoxicity in one or more of the DNA repair-deficient cell lines compared to that observed in the parental DNA repair-proficient cell line. CellTiter Glo viability assay (Promega, Madison, WI) was used to measure cell viability in these cells after compound treatment. This assay includes the data from the Rad54/Ku70 mutant cell line.
Tox21 Assay Protocol Summary:
300 DT40 mutant cells in 5 uL/well were dispensed into white, solid-bottom 1536-well plates using a Multidrop Combi (ThermoFisher Scientific, Waltham, MA) dispenser. After the assay plates were incubated at 37 C/5% CO2 for approximately 0.5 hour, 23 nL of compounds dissolved in DMSO, positive controls or DMSO only was transferred into the assay plate by a pintool work station (Kalypsys, San Diego, CA). The assay plates were incubated at 37 C/5% CO2 for 40 hours. After 5 uL per well of CellTiter-Glo reagent was added into each well of the assay plates, the plates were incubated for 30 min at room temperature and the luminescence intensity of the plates was measured using a ViewLux (PerkinElmer, Shelton, CT) plate reader.
Potency means the concentration at half of the fitted maximal effect.

SMILES | Potency
CCCCC(CC)COC(=O)COc1ccc(Cl)cc1Cl (stereo not given) | inactive
O=C(OCCCCCCOC(=O)c1ccccc1)c1ccccc1 | 54.5 µM (active)
CN1CCC(N(Cc2cccs2)c2ccccc2)CC1 | 10.6 µM (active)
CC1=CCCC(C)(C)C12CCC(C)O2 (stereo not given) | 13.7 µM (active)
CN(C)C(=O)NC1(c2ccccc2)CCN(CC[C@@]2(c3ccc(F)c(F)c3)CN(C(=O)c3ccccc3)CCO2)CC1 | 28.4 µM (active)
OCc1cc(C(O)CNCCCCCCOCCCCc2ccccc2)ccc1O (stereo not given) | 5.31 µM (active) and 3.35 µM (active)
CCc1c(C(=O)NN2CCCCC2)nn(-c2ccc(Cl)cc2Cl)c1-c1ccc(Br)cc1 | 13.7 µM (active)
CCCCC(CC)CN1C(=O)C2C3C=CC(C3)C2C1=O (stereo not given) | 43.3 µM (active)
Cc1[nH]c(C)c(Cl)c(=O)c1Cl | inactive
CCCCCCCCCc1ccc(OCCOCCO)cc1 | 3.76 µM (active) and 1.81 µM (active)
CN1CCC(=C2c3ccccc3Sc3ccccc32)CC1 | 8.41 µM (active)
CCOC(=O)c1cccnc1 | inactive
C[N+](C)(C)CCOC(=O)CCC(=O)OCC[N+](C)(C)C | inactive
C[C@H]1C[C@H]2[C@@H]3CCC4=CC(=O)C=C[C@]4(C)[C@@]3(Cl)[C@@H](O)C[C@]2(C)[C@@]1(O)C(=O)CO | inactive
CC/C=C\CCOC(=O)CC | inactive
CCCCCCCN | inactive
CC1=CC[C@H](C(C)C)C=C1 | 61.1 µM (active)
COC(=O)c1ccc(I)cc1S(=O)(=O)NC(=O)Nc1nc(C)nc(OC)n1 | inactive
COc1cccc(N(C)C(=S)Oc2ccc3c(c2)CCCC3)n1 | 26.6 µM (active)
O=C(O)c1ccco1 | inactive

SMILES | Potency
C#Cc1cccc(Nc2ncnc3cc(OCCOC)c(OCCOC)cc23)c1 | 13.3 µM (active)
O=C1C(O)=C(O)C(=O)C(O)=C1O | inactive
COc1cc(C(=O)OCCCN2CCCN(CCCOC(=O)c3cc(OC)c(OC)c(OC)c3)CC2)cc(OC)c1OC | 8.41 µM (active)
c1ccc(-c2ccccn2)nc1 | 24.3 µM (active)
C=C(C)C(=O)OCCO | inactive
ClCCOCCOCCCl | inactive
NCC(=O)CCC(=O)O | inactive
COc1ccc(C(=O)c2ccc(OC)cc2O)c(O)c1 | inactive
CC(C)OC(=O)C(C)N(C(=O)c1ccccc1)c1ccc(F)c(Cl)c1 (stereo not given) | 13.7 µM (active)
CC(=O)NO | inactive
CCN(CC)c1ccc2c(-c3ccccc3C(=O)O)c3ccc(=[N+](CC)CC)cc-3oc2c1 | 8.63 µM (active)
CCCCC/C=C\C/C=C\CCCCCCCC(=O)NC(C)c1ccccc1 (stereo not given) | inactive
CCO[C@H](Cc1ccc(OCCc2ccc(OS(C)(=O)=O)cc2)cc1)C(=O)O | inactive
CCCCc1ncc(/C=C(\Cc2cccs2)C(=O)O)n1Cc1ccc(C(=O)O)cc1 | inactive
CCCCCCCCCCCCCCCCCCOS(=O)(=O)O | inactive
CC(C)CC(=O)C1C(=O)c2ccccc2C1=O | inactive
N=c1ccn2c(n1)O[C@H]1[C@H](O)[C@@H](CO)O[C@H]12 | 266 nM (active) and 172 nM (active)
CCN(CC)CCNC(=O)c1cc(Br)c(N)cc1OC | inactive
OC(CN1CCC(Cc2ccc(F)cc2)CC1)c1ccc(Cl)cc1 (stereo not given) | 2.11 µM (active)
O=C(c1ccc(F)cc1)C1CCN(CCn2c(=S)[nH]c3ccccc3c2=O)CC1 | 6.68 µM (active)
